# From PubChem BioAssay AID1117361 (Southern Research Institute, 2015)
# Screen size: about 3,600 compounds; about 900 (25%) were called active. The list is a sample of the results. Potency and affinity values are given separately. A number with no mark means an inactive call. No rule for the calls is given here.
# Target: Protein Tat (Human immunodeficiency virus type 1 group M subtype B (isolate HXB2)) (UniProt P04608)
# Test: HIV-1 Tat–TAR interaction blockers – biochemical, fluorescence polarization, FAM-labeled TAR RNA, counter-screen for Vif-APOBEC3G degradation inhibitor project, dose response (AID 1117361)
# Conditions: Tat-TAR RNA binding; series mostly up to 100 µM; inhibition: at the top concentration
Structure (SMILES),outcome,inhibition [%]
O=C(CSc1nnc(CCCO)n1-c1ccccc1)NCCc1ccccc1,inactive,–
CCc1ccc(N(C2C=CS(=O)(=O)C2)S(=O)(=O)c2ccc(C)cc2)cc1 (configuration not stated),inactive,–
O=C(c1cnn2c(C(F)F)cc(C3CC3)nc12)N1CCc2ccccc2C1,–,3.41
Cc1cc(F)ccc1S(=O)(=O)Nc1ccccc1C(=O)Nc1ccc2[nH]c(=O)[nH]c2c1,–,0.68
CN(C)CCNC(=O)C(=O)c1c(-c2ccccc2)cc2ccccn12,–,3.3
Cc1ccccc1OCC(=O)NN1Cc2ccccc2C1=N,–,0.68
CCN1C(=O)c2ccccc2S(=O)c2ccc(C(=O)NC3CC3)cc21 (configuration not stated),–,6.08
CCCCC(=O)NCCNC(=O)c1cc(OCC(F)(F)F)ccc1OCC(F)(F)F,–,2.73
CC(C)NC(=O)c1cc(-c2ccco2)nn1-c1ccc(Cl)cc1,–,21.7
COc1ccccc1NC(=O)N1CCCC1C(=O)NC1CCCCC1 (configuration not stated),inactive,–
Cc1[nH]c(=O)nc(NN=Cc2ccc(Cl)cc2)c1C(=O)Nc1ccc(Cl)cc1,inactive,–
CN1C(=O)CSc2ccc(NC(=O)NCc3cccnc3)cc21,inactive,–
Nc1c2c(nc3ccccc13)CCC2,–,4.09
O=C(Nc1nc2ccc(Cl)cc2s1)C1CCCO1 (configuration not stated),–,6.08
COc1cc(NC(=O)c2cccs2)c(OC)cc1NC(=O)CCn1nnc2ccccc21,inactive,–
O=C(CS(=O)(=O)c1cn(Cc2ccc(F)cc2)c2ccccc12)N1CCCCC1,inactive,–
O=C(N/N=C/c1ccc(OC(=O)c2cccs2)cc1)c1cccc(F)c1,–,2.7
O=C(Nc1ccccc1-c1nnn(CC(=O)N2CCc3ccccc3C2)n1)C1CCC1,–,8.78
CNc1nc(Sc2cccc(C(F)(F)F)c2)cc(C(F)(F)F)n1,–,2.7
CC(=O)n1nc(-c2ccc(Cl)cc2)nc1NCc1ccco1,–,2.05
O=C1CSC(c2nn(-c3ccccc3)cc2-c2cc3ccccc3oc2=O)N1Cc1ccco1 (configuration not stated),–,26.4
O=C(CCN1C(=O)c2ccccc2C1=O)NCc1ccco1,–,2.34
CCOC(=O)c1c(NC(=O)CCN2CCOCC2)sc(C)c1-c1ccccc1,inactive,–
CC(=O)N1CCCc2cc(S(=O)(=O)N(C)CCC#N)ccc21,–,2.7

Structure (SMILES),outcome,inhibition [%]
CCc1c(C)[nH]c(=S)c(C#N)c1C,–,7.5
O=C(NCc1ccc(F)cc1)C1CCCN1C(=O)NCc1ccccc1 (configuration not stated),inactive,–
CCCC(c1nnnn1CC(=O)OCC)N(Cc1cc2c(C)cc(C)cc2[nH]c1=O)C1CCCC1 (configuration not stated),–,16.4
O=C(c1ccco1)N1CCN=C1SCc1ccccc1F,–,6.82
Cc1ccccc1S(=O)(=O)Cc1ccc(C(=O)NCCCN2CCC(C)CC2)o1,–,2.34
O=C(CCCCl)Nc1nc(-c2ccc3c(c2)OCCO3)cs1,–,4.12
CN(C)C(=O)c1cc(Cl)ccc1Sc1cc(Cl)ccc1Cl,–,4.77
COC(C[C@H]1O[C@@H]1[C@@H](O)COCc1ccccc1)OC,inactive,–
N#Cc1nc(Cc2cccc3ccccc23)oc1NCc1ccc(F)cc1,inactive,–
Cc1nc(C(=O)N(C)C)nn1-c1cc(Cl)cc(Cl)c1,–,2.05
CCC(=O)Nc1nc2ccc(NC(C)=O)cc2s1,inactive,–
CC(C)c1ccccc1N1CC(C(=O)O)CC1=O (configuration not stated),inactive,–
COc1cc(C2C(C(=O)c3ccco3)=C(O)C(=O)N2c2cc(C)on2)cc(Br)c1O (configuration not stated),–,27.7
COc1ccc(/C(O)=C2/C(=O)C(=O)N(c3ccccn3)C2c2ccc(F)cc2)cc1 (configuration not stated),–,9.69
O=C(C1CCCC1)N1CCCC(Nc2ccc(F)cc2)C1 (configuration not stated),–,1.67
O=C(c1cc(-c2cccs2)on1)N1CCCCC1,–,4.73
COc1ccccc1N1CCN(C(=O)c2cc(-c3cccs3)on2)CC1,inactive,–
COc1cccc2sc(N(C)c3ccccc3)nc12,inactive,–
CC1CCN(S(=O)(=O)c2cc(Br)cc(C(=O)NC3=NCCS3)c2)CC1,–,4.05
COc1cc(/C=N/NC(=O)c2ccc(NS(=O)(=O)c3cccs3)cc2)cc(OC)c1O,inactive,–
C=CCNC(=O)c1ccncc1,–,2.03
CCn1cc(C(=O)N2CCOCC2)c(=O)c2cc(S(=O)(=O)N(C)C3CCCCC3)ccc21,inactive,–
CSc1cccc(NC(=O)C(C)C)c1,–,19
CSc1cccc(NC(=O)CN(c2cc(C)ccc2C)S(C)(=O)=O)c1,–,6.08

Structure (SMILES),outcome,inhibition [%]
CCOC(=O)C1CCN(C(=O)c2ccc(Cl)c(S(=O)(=O)N3CCOCC3)c2)CC1,–,13
O=C(N/N=C/c1ccc(F)cc1)c1ccc(Br)cc1,–,13.6
CSCC[C@H](NC(=O)NCc1ccccc1F)C(=O)O,–,2.03
O=C(O)c1ccccc1NS(=O)(=O)c1ccccc1C(F)(F)F,–,1.36
COc1ccc(NC(=O)c2cccnc2C(=O)O)c(OC)c1,–,4.95
Cc1cc(=O)[nH]c2c1c(C)nn2C1CCCC1,inactive,–
Cc1ccc2c(c1)c(=O)c1c3n2CCN(C(=O)CCl)C3CC1 (configuration not stated),–,16.4
O=C(COC(=O)c1ccccc1OC(F)F)Nc1ccc2[nH]c(=O)[nH]c2c1,inactive,–
CCN(CC)C(=O)c1sc(NC(=O)c2ccc(Br)o2)c(C(=O)OC)c1C,–,5.46
CCc1c(C(=O)NCc2ccccc2Cl)[nH]c(C)c1C(C)=O,inactive,–
C=CCNC(=O)c1ccccc1Cl,inactive,–
Nc1ccc(Sc2cc(Cl)nc(N)n2)cc1,–,4.05
O=C(CSc1nc(N2CCCCC2)nc(N2CCCCC2)n1)N1CCc2ccccc21,inactive,–
O=C(Cn1ccc([N+](=O)[O-])n1)N1CCCc2ccccc21,–,2.03
CCCCNC(=O)CN1C(=O)CSc2ccc(S(=O)(=O)N3CCOCC3)cc21,inactive,–
CO/N=C/C(=N\Nc1ccc(OC)cc1)C(=O)c1ccc(OC)cc1,–,5.46
COc1ccc(C(=O)C2CCCN(C(=O)c3cnsn3)C2)c(C)c1 (configuration not stated),inactive,–
CC(=O)c1ccc(-c2nnc(CCC(=O)N(C)Cc3c(C)nc4ccccn34)o2)s1,–,4.95
CN(C(=O)CSc1ncnc2sccc12)C1CCCCC1,inactive,–
O=C(/C=C/c1ccccc1)NC(NC(=S)Nc1cc(Cl)ccc1Cl)C(Cl)(Cl)Cl (configuration not stated),inactive,–
O=C(O)c1cccc(NCc2ccncc2)c1,–,20.9
COC(=O)c1cccc(NC(=O)c2cccc(OC)c2)c1,–,4.05
COC(=O)c1ccc(NC(=O)COc2cccc(-n3cnnn3)c2)cc1,–,6.35
CC(=O)Nc1ccc2c(c1)Cc1cc(N3C(=O)C=CC3=O)ccc1-2,inactive,–
